Compound activity deposited in PubChem by The Scripps Research Institute Molecular Screening Center.
Rows were chosen to be rich in hits. Some 2.3% of all compounds tested hit in one or more screens of this group.
M1 ag = agonists of human M1 muscarinic receptor; P11229; CHO-K1 hM1, Fluo-8 calcium fluorescence, agonist mode; 0% DMSO, 100% acetylcholine EC100; activation, % at 3 µM; actives 0.33% (n = 360,000);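 active means activation above the run's mean compound activation plus 3 SD, cut at about 16% in these data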;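 further: peak over basal fluorescence ratio within a 140 s kinetic read after compound addition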
Target sequence (P11229 whole entry, looked up): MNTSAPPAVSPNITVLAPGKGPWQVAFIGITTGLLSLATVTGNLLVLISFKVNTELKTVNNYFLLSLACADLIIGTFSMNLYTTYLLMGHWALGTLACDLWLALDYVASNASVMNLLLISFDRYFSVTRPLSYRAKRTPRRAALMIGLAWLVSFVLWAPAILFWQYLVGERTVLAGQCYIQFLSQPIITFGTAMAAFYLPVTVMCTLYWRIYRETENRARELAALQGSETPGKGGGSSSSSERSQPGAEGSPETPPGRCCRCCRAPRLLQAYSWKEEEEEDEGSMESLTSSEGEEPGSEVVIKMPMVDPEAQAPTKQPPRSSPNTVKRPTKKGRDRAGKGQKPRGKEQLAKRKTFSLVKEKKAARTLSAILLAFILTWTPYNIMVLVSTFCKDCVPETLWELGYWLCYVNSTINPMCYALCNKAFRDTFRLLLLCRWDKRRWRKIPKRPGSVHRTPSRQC
CHRM1 antagonist = human CHRM1 antagonism; actives 1.3% (n = 360,000); P11229; CHO-K1 hM1, Fluo-8 calcium fluorescence, ACh EC80 antagonist; inhibition, % at 3 µM;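 active means percent inhibition above its own plate's cutoff, namely the mean of that plate's compound wells plus 3 SD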;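 further: peak over basal fluorescence ratio during 140 s after agonist addition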
CHO-K1 Ca PAM = counter-screen for M1 PAMs: effect in parental CHO-K1 cells; ATP EC20, Fluo-8 calcium fluorescence; 0% at ATP EC20, 100% at ATP max; activation, % at 3 µM; actives 0.02% (n = 360,000); AID 602247;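 active means activation above the run cutoff, the mean activation of all test compounds plus 3 SD, cut at about 40% in these data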;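 further: peak over basal fluorescence ratio in a 140 s read after ATP addition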
CHO-K1 Ca antag = M1 antagonist counterscreen hit in parental CHO-K1 cells. ATP-induced calcium, Fluo-8 fluorescence. inhibition, % at 3 µM. actives 0.6% (n = 360,000);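 active means inhibition above a per-plate cutoff, the plate's mean sample inhibition plus 3 SD, cut at about 24% in these data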
M1 PAM = positive allosteric modulators of human M1 muscarinic receptor; CHO-K1 hM1, Fluo-8 calcium fluorescence, ACh EC20; 0% = ACh EC20, 100% = maximal ACh; activation, % at 3 µM; actives 0.088% (n = 360,000); P11229; in the data active means activation above about 19%, passing the limit was not always enough
CHO-K1 Ca ag = counter-screen for M1 agonists: effect in parental CHO-K1 cells; activation, % at 3 µM; AID 602248; Fluo-8 calcium fluorescence; scaled to maximal ATP response, vehicle zero; actives 0.48% (n = 360,000); in the data active means activation above about 15%;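 further: untransfected CHO-K1 host cells lacking M1 receptor as counterscreen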
A number is an active result; – = inactive.

SMILES	M1 ag	CHRM1 antagonist	CHO-K1 Ca PAM	CHO-K1 Ca antag	M1 PAM	CHO-K1 Ca ag
CSc1ccc(CN2CCN(Cc3ccc([N+](=O)[O-])cc3)CC2)cc1	–	41	–	–	–	–
NC(=O)c1ccsc1NC(=O)COC(=O)c1ccc(Cl)cc1	–	–	–	–	–	–
CC(=O)N1CCN(Cc2nc(C(c3ccccc3)c3ccccc3)no2)CC1	–	–	–	–	–	–
CCn1c(=O)c(C(=O)NNC(=O)c2ccccc2)c(O)c2ccccc21	–	–	–	–	–	19
CCc1nc2c(OCC3CCCCC3)cccn2c1N(C)C(=O)c1ccc(C)cc1	–	–	–	–	–	–
CCOC(=O)C1(C)CCN1C(=O)c1cc(C)n(C(C)(C)C)n1 (stereo not drawn)	–	–	–	–	–	–
Cc1cc(OC(=O)c2ccccc2C(F)(F)F)c([N+](=O)[O-])c(=O)[nH]1	–	–	–	–	–	–
CCOC(=O)c1oc2c(C)c(O)ccc2c(=O)c1-c1nncn1-c1ccccc1	–	–	–	31	–	–
O=C(CN1C(=O)CSc2ccc(S(=O)(=O)N3CCOCC3)cc21)NCCCN1CCCCC1	–	38	–	–	–	–
CCS(=O)(=O)c1ccc2oc(SCC(=O)NC(C)C3CC4CCC3C4)nc2c1 (stereo not drawn)	–	–	–	25	–	–
CCN1CCN(C(=S)c2ccc([N+](=O)[O-])cc2)CC1	–	–	–	–	–	–
CC(C)(C)C(=O)CSc1nc(N)cc(=O)[nH]1	–	–	–	–	–	–
c1ccc(C(c2ccccc2)c2noc(CN3CCN(C4CCCC4)CC3)n2)cc1	–	60	–	–	–	15
CN1CCN(Cc2cccc3ncccc23)CC1CCO (stereo not drawn)	–	–	–	–	–	–
